The list is not random: actives were taken first. Their share in the collection is about 21%.
Pf growth 48h: P. falciparum growth inhibition at 48 hours (one generation). actives 5.9% (n = 310,000). Potency, µM (titrated, usually from 28.7 µM), inactives show at the top dose activity change, negative = inhibition, hits mostly inhibitors. P. falciparum luciferase growth in erythrocytes, 48 h; further: potency means the concentration at half of the fitted maximal effect; on the % scale 0 is the no-effect control and ±100 the full control effect
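In quantitative HTS format, infected erythrocytes bearing luciferase-reporter parasites were treated for a single generation at 37 C. Luminescence after adding detection reagent served as the growth measure.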
CHX counter: counter-screen for Shiga toxin inhibitors: cycloheximide protein synthesis inhibition; cell reporter, cycloheximide protein synthesis inhibition counterscreen; max response, %; actives 12% (n = 300,000); AID 2314; in the data active means max response mostly above about 13%, no sharp cut-off; inactive means mostly below about 14%; further: read at 38.3 µM for the half of the compounds with a filed dose; 0% is about no effect
Shiga toxin inh: inhibitors of Shiga toxin in Vero cells; AID 2315; inhibition, % at 38.7 µM; Vero cells, Shiga toxin protein synthesis inhibition reporter; actives 9.2% (n = 290,000); in the data active means inhibition mostly above about 28%, no sharp cut-off; inactive means mostly below about 43%; further: 0% is about no effect
Pf growth 96h: P. falciparum growth inhibition at 96 hour, primary screen for plastid delayed-death inhibitors; Potency, µM (titrated, usually from 28.7 µM), inactives show at the highest dose activity change, negative = inhibition, actives largely listed as inhibitors; actives 6.9% (n = 320,000); P. falciparum luciferase reporter growth, 96 h; further: potency means the concentration at half of the fitted maximal effect; on the % scale 0 is the no-effect control and ±100 the full control effect
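Two-generation exposure (96 h) targets delayed-death phenotype. Reporter parasites carrying integrated firefly luciferase, in red cells at 2% hematocrit and 0.05% parasitemia final, kept at 37 C, 5% CO2; luminescence loss indicates inhibition.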
NS1 inh: blocks influenza NS1 protein function; AID 2326; Potency, µM (doses to about 46.1 µM), without a hit: at the top dose activity, positive = more growth; actives 0.4% (n = 270,000); calls by dose curve; further: potency means the concentration at half of the fitted maximal effect; actives are rising curves; nearly all actives have a fitted effect of over 50% in size
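Compounds were scored for reversing the slow growth caused by influenza A NS1 in S. cerevisiae, measured by optical density at 600 nm. Assay medium contained 2% galactose at pH 6.0; NS1-free yeast of the same strain were the positive control.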
Active calls of the source: *; i = inactive; ? = inconclusive; · = not tested or not shown; [ ] = dose if it differs, or a comment. Unless noted, the call rests on the fitted dose curve; in most records, active means well fitted inhibition curve with a large enough effect; inconclusive means small, poorly fitted or top-dose-only effect, or another doubt; inactive means no such curve, though single readings can be large or run the other way.

SMILES	Pf growth 48h	CHX counter	Shiga toxin inh	Pf growth 96h	NS1 inh
CCOC(=O)C(C)Sc1nnc(NC(=O)c2cccc([N+](=O)[O-])c2C)s1 (centres undefined)	-6.4%	-8.2	-13.8	?	4.2%
O=S1(=O)CCO[C@H]2Cc3ccccc3[C@H]2N1Cc1ccccc1Br	11.8%	0.5	9.0	16.5µM*	-0.4%
O=C(NC12CC3CC(CC(C3)C1)C2)c1ccc(-c2ccc(Cl)cc2)o1	44.5%	85.2*	128.6*	?	-7.3%
C#CCNC(=O)C1=C[C@H](c2ccc(Br)cc2)[C@@H](CCCO)[C@H](OCC)O1	?	-3.2	-11.0	-29.0%	0.4%
CN(Cc1ccccc1)C(=O)COC(=O)COc1ccc(C#N)cc1	131.0%	-1.2	9.3	6.3%	-2.6%
CCN1C(=O)[C@H]2[C@@H](c3ccc(C)cc3)N3C(=O)N(c4ccc(OC)cc4)C(=O)[C@@]3(Cc3ccc(Cl)cc3)[C@H]2C1=O	-29.2%	-3.0	9.4	?	29.8%
Oc1ccccc1C1Nc2cccc3cccc(c23)N1	13.1µM*	11.3	29.4	-7.2%	-36.6%
O=S(=O)(c1ccccc1)N1CCN(C(=S)NCc2ccccc2)CC1	2.62µM*	2.4	-12.4	2.08µM*	·
CCN(Cc1ccccc1)c1ccc(/C=N/NC(=O)c2cccc(S(=O)(=O)N3CCOCC3)c2)cc1	?	-2.6	-9.0	?	28.7%
N#Cc1ccccc1S(=O)(=O)N1CCN(c2nc(-c3cccnc3)nc3ccccc23)CC1	9.28µM*	·	·	4.65µM*	·
CC(C)CC(NC(N)=O)C(=O)Nc1ccc2c(c1)OCO2 (centres undefined)	-8.3%	29.7*	48.9	?	·
CN(Cc1cccs1)C(=O)Cc1csc(-c2ccccc2)n1	101.0%	47.2*	69.1*	46.9%	·
Cc1cccc2sc(NNC(=O)c3cc(=O)c4ccccc4o3)nc12	?	12.5*	30.8*	?	8.0%
O=C(NCCc1ccc2c(c1)OCCO2)c1cc(F)cc(F)c1	61.8%	24.6*	20.6*	15.3%	2.6%
CCCC(C)NC(=O)/C=C/c1cccc([N+](=O)[O-])c1 (centres undefined)	?	11.1*	-0.6	31.6%	-5.5%
CC[C@H](C)[C@H](NC(=O)[C@H](CCC(=O)O)NC(=O)[C@H](CO)NC(=O)[C@@H](NC(=O)[C@H](C)N)C(C)C)C(=O)N[C@@H](CCC(N)=O)C(=O)N[C@@H](CC(C)C)C(=O)N[C@@H](CCSC)C(=O)N[C@@H](Cc1cnc[nH]1)C(=O)N[C@@H](CC(N)=O)C(=O)N[C@@H](CC(C)C)C(=O)NCC(=O)N[C@@H](CCCCN)C(=O)N[C@@H](Cc1cnc[nH]1)C(=O)N[C@@H](CC(C)C)C(=O)N[C@@H](C)C(=O)N[C@@H](CO)C(=O)N[C@H](C(=O)N[C@@H](CCC(=O)O)C(=O)N[C@@H](CCCNC(=N)N)C(=O)N[C@@H](CCSC)C(=O)N[C@@H](CCC(N)=O)C(=O)N[C@@H](Cc1c[nH]c2ccccc12)C(=O)N[C@@H](CC(C)C)C(=O)N[C@@H](CCCNC(=N)N)C(=O)N[C@@H](CCCCN)C(=O)N[C@@H](CCCCN)C(=O)N[C@@H](CC(C)C)C(=O)N[C@@H](CCC(N)=O)C(=O)N[C@@H](CC(=O)O)C(=O)N[C@H](C(=O)N[C@@H](Cc1cnc[nH]1)C(=O)N[C@@H](CC(N)=O)C(=O)N[C@@H](Cc1ccccc1)C(=O)O)C(C)C)C(C)C	·	-3.6	8.3	·	·
CCC(C)n1ncn(-c2ccc(N3CCN(c4ccc(OC)cc4)CC3)cc2)c1=O (centres undefined)	-7.9%	-1.9	-12.2	-2.6%	-7.5%
COc1ccc(OC)c2[nH]c(=O)c(CCNC(=O)c3ccc(S(=O)(=O)N(C)C)cc3)cc12	7.2%	5.9	6.8	79.5%	-2.3%
CCc1nonc1NC(=O)c1oc2ccc(F)cc2c1C	3.3%	18.3*	30.6	?	0.0%
O=S(=O)(c1ccc(F)cc1)N1CCN(c2nc(-c3ccccc3)nc3cc(Cl)ccc23)CC1	·	-1.2	-3.2	·	·
COc1ccc(Nc2ccc3c(c2)=NC2(CCCCC2)[N+]=3[O-])cc1	11.7µM*	26.1*	58.9*	?	-60.1%
CC(=O)Nc1ccc(SCC(c2ccccc2)N2CCN(C)CCC2=O)cc1 (centres undefined)	·	67.9*	116.0*	·	·
Cc1ccc(C(=O)CC(=O)c2ccc(C(C)(C)C)cc2)cc1	-7.5%	7.9	5.9	-17.3%	1.3%
CCOc1ccc2nc(SCC(=O)Nc3ccc4c(c3)OCCO4)[nH]c2c1	2.6%	16.9	28.7	·	-2.9%
Cc1ccccc1SCCNC(=O)CCc1ccccc1	30.0%	26.3	28.4*	54.1%	-30.3%
SMILES	Pf growth 48h	CHX counter	Shiga toxin inh	Pf growth 96h	NS1 inh
CCOc1ccccc1Nc1nnc(SCC(=O)Nc2cccc(S(=O)(=O)NC3=NCCCCC3)c2)s1	?	4.8	5.6	9.28µM*	?
COc1ccccc1C(N)=S	12.8%	-2.1	10.0	18.3%	5.0%
CCOC(=O)c1cc(-c2ccccc2)nc2nc(N3CCCCC3)sc12	-8.6%	-2.4	-10.4	51.2%	1.5%
CCSC1(SCC)N=C(N)C2(C#N)C(c3ccccc3)NC3=C(CCC3)C12C#N (centres undefined)	6.7%	-2.8	-7.3	·	-1.9%
C#Cc1ccc([C@@H]2C=C(C(=O)NC3CC3)O[C@H](OCCCCO)C2)cc1	?	1.1	-3.2	?	-0.5%
Cc1onc(-c2ccccc2)c1C(=O)N/N=C/c1cn(C)c2ccccc12	?	-4.9	-18.8	?	·
CC1CCCCC1NC(=O)CN(C)S(=O)(=O)c1cccc2cccnc12 (centres undefined)	-10.5%	0.9	-1.2	-3.1%	-0.8%
CCSC1=C(C#N)C2(CCCCC2)C2=C(CC(C)(C)CC2=O)N1	14.6%	8.4	21.3	?	4.9%
Nc1cc(Cl)nc(N/N=C/c2c(O)ccc3ccccc23)n1	?	26.3*	116.4*	?	9.9%
COc1ccc(-c2ccc(SCC(=O)NCc3ccco3)nn2)cc1	46.6%	16.9*	57.1*	0.8%	3.9%
CC(Oc1cccc(Cl)c1)C(=O)Nc1cc(S(=O)(=O)N2CCOCC2)ccc1N1CCCCC1 (centres undefined)	8.28µM*	·	·	?	·
Cc1cc(NC(=O)c2cc3n(n2)C(C(F)(F)F)CC(c2ccco2)N3)no1 (centres undefined)	·	-1.1	30.6	10.4µM*	-5.9%
NC(=O)C1CCN(c2nc(-c3cccc4ccccc34)cs2)CC1	?	·	·	-5.3%	·
CN(C(=O)C1CCOC1)c1nnc(-c2ccncc2)s1 (centres undefined)	2.6%	-2.1	-14.5	?	-0.9%
S=C(NCc1ccccn1)Nc1cccc(Cl)c1	9.1%	12.9*	26.2	2.9%	·
O=C(OCCCCN1C(=O)c2ccccc2C1=O)c1n[nH]c2ccccc12	?	5.4	-8.0	13.1µM*	-41.5%
CCc1ccc(OCC(=O)Nc2ccncc2)c(Br)c1	68.1%	30.1*	·	-17.4%	-77.8%
CC1CCCCC1NC(=O)COC(=O)c1cccn1C (centres undefined)	-3.5%	·	·	-14.5%	·
Cc1ccccc1Cn1c(=O)n(CC2CCC(C(=O)NCCc3ccccc3)CC2)c(=O)c2ccccc21 (centres undefined)	20.9%	-0.9	8.0	44.2%	-0.5%
CCOC(=O)c1cc2c(C)n(-c3ccc(N(C)C)cc3)c(C)c2cc(C(=O)OCC)c1=O	?	19.3	9.0	3.29µM*	0.8%
COc1cc(-c2noc(C)c2C#CC2(N)CCCCC2)cc(OC)c1OC	?	-2.1	-4.4	1.85µM*	17.8%
COc1ccc(C(=O)Nc2ccc(N3CCN(C)CC3)cc2)cc1[N+](=O)[O-]	2.3%	0.5	10.5	-25.9%	·

Screening results: PubChem, National Center for Advancing Translational Sciences (NCATS)
